# Calls of active or inactive are those of the source.
# Experiment: resazurin metabolic signal in HepG2 cells – cell-based, resazurin fluorescence, 24 h, PK04 Diversity Set, profiling panel (AID 1172); also: test concentration not given here
# Settings: HepG2 viability, higher = more signal
row,Structure (SMILES),z-score
1,CCC[C@@H]1C=C(C(=O)O)[C@H](c2ccc(C)cc2)N1S(=O)(=O)c1ccc(C)cc1,-0.795
2,CC(C)NC(=O)[C@@H]1c2ccccc2C(=O)N(Cc2ccccc2)[C@H]1c1ccc(CO)cc1,-0.043
3,Cc1ccc(S[C@]2(C(=O)NCc3ccccc3)CC(=O)N(Cc3ccccc3)[C@@H]2c2ccc(CO)cc2)cc1,-0.345
4,COC(=O)c1ccc(C(O)C2C=CC3C(=O)N(C)C(=O)C3N2NC(=O)OC(C)(C)C)o1 (centres undefined),-0.784
5,COc1ccc(C(=O)Nc2cccc(CN3C(=O)[C@]4(O[C@H](CC(=O)N5CCC[C@H]5CO)[C@@H]([Si](C)(C)c5ccc(OC)cc5)[C@@H]4C)c4ccccc43)c2)cc1,-1.72
6,CC(C)Cc1ccc(CN2CC[C@@H](NS(=O)(=O)c3ccccc3)C2)cc1,-0.788
7,C=CCC(OC(C)=O)[C@@H]1[C@@H](N(Cc2cccc3ccccc23)C(=O)c2cccc3ccccc23)c2cc(OCCCO)ccc2N1C(=O)c1ccc2ccccc2n1 (some centres undefined),-0.0111
8,COCCOC(=O)N1C(=O)[C@@]2(c3cc(C#CCNC(N)=O)ccc31)[C@H](c1ccc(OCCO)cc1)N1[C@H](c3ccccc3)[C@H](c3ccccc3)OC(=O)[C@H]1[C@@H]2C(=O)N1CCc2cc(OC)c(OC)cc2C1,0.358
9,O=C1C=CC(=O)[C@@H]2CC(COc3ccccc3)=C3[C@@H](CCc4ccccc4)OB(O)C[C@@H]3[C@H]12,-0.814
10,[N-]=[N+]=NCc1ccccc1[C@@H]1OC(c2ccc(OCCCO)cc2)=N[C@]1(Cc1ccccc1N=[N+]=[N-])C(=O)NCc1ccccc1,0.206
11,NCCCCCCNC(=O)[C@H]1C[C@H]2C(=O)NCC(=O)N2[C@H]1c1cccc(OCCO)c1,0.583
12,CCCCCN1CC=CC23O[C@@H]4/C=C\CCC(C)OC(=O)C4[C@H]2C(=O)N(CCCCCO)[C@@H]3C1=O (some centres undefined),0.58
13,O=C(NCc1ccccc1)[C@]1(CCS(=O)(=O)c2ccccc2)N=C(c2ccc(OCCCO)cc2)O[C@@H]1c1ccccc1,0.0669
14,C=CC(=C)C1=CCO[C@@H]1[C@H]1CCCN1S(=O)(=O)c1ccccc1[N+](=O)[O-],1.09
15,COc1ccc(C(=O)Nc2cccc(CN3C(=O)[C@@]4(O[C@@H](CCn5cc(CCO)nn5)[C@H]([Si](C)(C)c5ccc(OC)cc5)[C@H]4C)c4ccccc43)c2)cc1,-5.75
16,CCCC[C@H]1OB(O)C[C@H]2C1=C(C)C[C@H]1C(=O)N(Cc3ccccc3)C(=O)[C@H]12,0.589
17,COc1ccc(NN2C(C(O)c3ccc(OC)c(OCc4ccccc4)c3)C=CC3C(=O)N(C4CCCCC4)C(=O)C32)cc1 (centres undefined),1.03
18,COCC(=C=CC[C@H](O)c1ccc(OCCO)cc1)C[C@H](O)c1cc(Cl)cc(Cl)c1O,0.751
19,O=C/C=C/c1ccc2c(c1)OCO2,0.134
20,Cc1ccc(S[C@]2(C(=O)NCC(C)C)CC(=O)N(Cc3ccccc3Cl)[C@@H]2c2ccc(CO)cc2)cc1,-0.0675
21,CN(C)C(=O)[C@]1(CCC(=O)OC(C)(C)C)N=C(c2ccc(OCCCO)cc2)O[C@@H]1c1ccccc1N=[N+]=[N-],1.49
22,[N-]=[N+]=NCc1ccccc1C[C@]1(C(=O)NCCN2CCOCC2)N=C(c2ccc(OCCCO)cc2)O[C@H]1c1ccccc1N=[N+]=[N-],-0.854
23,O=C1O[C@H](c2ccccc2)[C@H](c2ccccc2)N2[C@H]1[C@@H](C(=O)Nc1nc3ccccc3s1)[C@]1(C(=O)Nc3ccccc31)[C@H]2c1ccc(O)cc1,-0.166

# Experiment: budding yeast growth changes without added modifier – OD600, strain BY4716, 24 h, basal condition, primary screen (AID 1173)
# Settings: S. cerevisiae BY4716 growth, OD600, 24 h; higher = more signal, called active from +8 up or from −8 down
row,Structure (SMILES),z-score
1,CN1CCC(CCCO)=CC1c1ccc(CN2CCCC2)cc1 (centres undefined),-1.33 (inactive)
2,C=C[C@H](C)[C@@H](O)c1ccc(O)c2ccccc12,-12.2 (active)
3,COCCOC(=O)N1C(=O)[C@@]2(c3cc(C#CC4=CCCCC4)ccc31)[C@H](C(=O)N1CCc3cc(OC)c(OC)cc3C1)[C@H]1C(=O)O[C@H](c3ccccc3)[C@H](c3ccccc3)N1[C@@H]2c1ccccc1OCCO,1.11 (inactive)
4,COC(=O)C1=CC(CCCO)=CC(C2CC2)N(Cc2sc3ccccc3c2Cl)C=C1C(=O)OC (centres undefined),-1.32 (inactive)
5,NC(=O)NCC#Cc1ccc2c(c1)[C@]1(C(=O)N2)[C@H](C(=O)N2CCCCCCC2)[C@H]2C(=O)O[C@H](c3ccccc3)[C@H](c3ccccc3)N2[C@@H]1c1ccc(OCCO)cc1,1.84 (inactive)
6,COc1ccccc1CN1C(=O)c2ccccc2[C@@H](C(=O)NCCN2CCOCC2)[C@@H]1c1ccc(CO)cc1,-0.248 (inactive)
7,O=c1cccc(C=Cc2ccccc2)o1,-2.09 (inactive)
8,C=C[C@@H](COC(C)=O)N(Cc1ccc([N+](=O)[O-])cc1)S(=O)(=O)c1ccc(Br)cc1,-0.367 (inactive)
9,CC(C)C(=C=CC[C@@H](O)c1ccccc1OCCO)C[C@@H](O)c1ccccn1,-1.09 (inactive)
10,CCCCC=C[C@@H](NC(=O)c1ccc(C(=O)OC)cc1)c1ccccc1,0.399 (inactive)
11,O=c1oc(-c2ccccc2)nc2cc(Br)ccc12,-2.41 (inactive)
12,C=CC(COC(C)=O)NS(=O)(=O)c1ccc(Br)cc1 (centres undefined),-2.68 (inactive)
13,CS(=O)(=O)CCOC(=O)C1=CC(CCCO)=CC(c2cccs2)N(Cc2cc3c(cc2Br)OCO3)C=C1C(=O)OCCS(C)(=O)=O (centres undefined),-2.65 (inactive)
14,CCC[C@@H]1C=C(C(=O)O)[C@H](c2ccc(C)cc2)N1S(=O)(=O)c1ccc(C)cc1,0.0188 (inactive)
15,CC(C)NC(=O)[C@@H]1c2ccccc2C(=O)N(Cc2ccccc2)[C@H]1c1ccc(CO)cc1,0.349 (inactive)
16,Cc1ccc(S[C@]2(C(=O)NCc3ccccc3)CC(=O)N(Cc3ccccc3)[C@@H]2c2ccc(CO)cc2)cc1,-0.27 (inactive)
17,COC(=O)c1ccc(C(O)C2C=CC3C(=O)N(C)C(=O)C3N2NC(=O)OC(C)(C)C)o1 (centres undefined),0.483 (inactive)
18,COc1ccc(C(=O)Nc2cccc(CN3C(=O)[C@]4(O[C@H](CC(=O)N5CCC[C@H]5CO)[C@@H]([Si](C)(C)c5ccc(OC)cc5)[C@@H]4C)c4ccccc43)c2)cc1,-0.268 (inactive)

row,Structure (SMILES),z-score
1,CC(C)Cc1ccc(CN2CC[C@@H](NS(=O)(=O)c3ccccc3)C2)cc1,-14.2 (active)
2,C=CCC(OC(C)=O)[C@@H]1[C@@H](N(Cc2cccc3ccccc23)C(=O)c2cccc3ccccc23)c2cc(OCCCO)ccc2N1C(=O)c1ccc2ccccc2n1 (some centres undefined),-0.337 (inactive)
3,COCCOC(=O)N1C(=O)[C@@]2(c3cc(C#CCNC(N)=O)ccc31)[C@H](c1ccc(OCCO)cc1)N1[C@H](c3ccccc3)[C@H](c3ccccc3)OC(=O)[C@H]1[C@@H]2C(=O)N1CCc2cc(OC)c(OC)cc2C1,2.29 (inactive)
4,O=C1C=CC(=O)[C@@H]2CC(COc3ccccc3)=C3[C@@H](CCc4ccccc4)OB(O)C[C@@H]3[C@H]12,-6.89 (inactive)
5,[N-]=[N+]=NCc1ccccc1[C@@H]1OC(c2ccc(OCCCO)cc2)=N[C@]1(Cc1ccccc1N=[N+]=[N-])C(=O)NCc1ccccc1,1.15 (inactive)
6,NCCCCCCNC(=O)[C@H]1C[C@H]2C(=O)NCC(=O)N2[C@H]1c1cccc(OCCO)c1,-1.42 (inactive)
7,CCCCCN1CC=CC23O[C@@H]4/C=C\CCC(C)OC(=O)C4[C@H]2C(=O)N(CCCCCO)[C@@H]3C1=O (some centres undefined),-1.12 (inactive)
8,O=C(NCc1ccccc1)[C@]1(CCS(=O)(=O)c2ccccc2)N=C(c2ccc(OCCCO)cc2)O[C@@H]1c1ccccc1,1.08 (inactive)
9,C=CC(=C)C1=CCO[C@@H]1[C@H]1CCCN1S(=O)(=O)c1ccccc1[N+](=O)[O-],-0.793 (inactive)
10,COc1ccc(C(=O)Nc2cccc(CN3C(=O)[C@@]4(O[C@@H](CCn5cc(CCO)nn5)[C@H]([Si](C)(C)c5ccc(OC)cc5)[C@H]4C)c4ccccc43)c2)cc1,-6.12 (inactive)
11,CCCC[C@H]1OB(O)C[C@H]2C1=C(C)C[C@H]1C(=O)N(Cc3ccccc3)C(=O)[C@H]12,-5.14 (inactive)
12,COc1ccc(NN2C(C(O)c3ccc(OC)c(OCc4ccccc4)c3)C=CC3C(=O)N(C4CCCCC4)C(=O)C32)cc1 (centres undefined),-1.76 (inactive)
13,COCC(=C=CC[C@H](O)c1ccc(OCCO)cc1)C[C@H](O)c1cc(Cl)cc(Cl)c1O,-18 (active)
14,O=C/C=C/c1ccc2c(c1)OCO2,-12.8 (active)
15,Cc1ccc(S[C@]2(C(=O)NCC(C)C)CC(=O)N(Cc3ccccc3Cl)[C@@H]2c2ccc(CO)cc2)cc1,-0.511 (inactive)
16,CN(C)C(=O)[C@]1(CCC(=O)OC(C)(C)C)N=C(c2ccc(OCCCO)cc2)O[C@@H]1c1ccccc1N=[N+]=[N-],0.192 (inactive)
17,[N-]=[N+]=NCc1ccccc1C[C@]1(C(=O)NCCN2CCOCC2)N=C(c2ccc(OCCCO)cc2)O[C@H]1c1ccccc1N=[N+]=[N-],-0.318 (inactive)
18,O=C1O[C@H](c2ccccc2)[C@H](c2ccccc2)N2[C@H]1[C@@H](C(=O)Nc1nc3ccccc3s1)[C@]1(C(=O)Nc3ccccc31)[C@H]2c1ccc(O)cc1,-0.373 (inactive)

# Source: PubChem BioAssay
